Assay [1] has as its target Rap guanine nucleotide exchange factor 3 (Homo sapiens) (UniProt O95398). Briefly: Confirmatory qHTS for antagonist of cAMP-regulated guanine nucleotide exchange factor 3 (EPAC1) (AID 1645880).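 For activity, negative = inhibition: plate controls were DMSO only for no effect and full effect of the ATA control for full effect.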 Note: nearly all actives have a fitted effect of over 55% in size. Note: potency is the fitted concentration of half-maximal effect. Particulars: EPAC1 Rap1B-BODIPY-GDP exchange, fluorescence; activity, negative = inhibition: at 115 µM (top of the series). Summed up:
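Released BODIPY-GDP fluoresces less than Rap1-bound BODIPY-GDP; the signal is followed at 480/540 nm at 5-min intervals over 30 min, after 5 min at room temperature. Reactions contain 100 nM EPAC1, 250 nM RAP1B-BODIPY-GDP and 50 uM GDP; results are normalized to ATA and DMSO.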
For orientation: qHTS replaces the single test concentration by a dilution series.

For assay [2] the target is unchanged. Briefly: Confirmatory qHTS for agonist of cAMP-regulated guanine nucleotide exchange factor 3 (EPAC1) (AID 1645881).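 For activation: EPAC1 catalysed release of BODIPY-GDP from Rap1B seen as fluorescence loss; 100% = effect of cAMP agonist control.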 Note: nearly all actives have a fitted effect of over 75% in size. Note: potency is the fitted concentration of half-maximal effect.
Assay [3] has as its target Rap guanine nucleotide exchange factor 4 (Homo sapiens) (UniProt Q8WZA2). Kind of assay: Confirmatory qHTS for agonist of cAMP-regulated guanine nucleotide exchange factor 4 (EPAC2) (AID 1645884). For activation: % is set by controls: 0 for no effect and ±100 for the full control effect.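 Note: nucleotide exchange releases bodipy-GDP from Rap1 and this lowers its fluorescence; nearly all actives have a fitted effect of over 65% in size.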 Note: potency is the fitted concentration of half-maximal effect.
Assay [4] has as its target Rap guanine nucleotide exchange factor 3 (Homo sapiens) (UniProt O95398). Kind of assay: Counterscreen qHTS for antagonist of cAMP-regulated guanine nucleotide exchange factor 3 (EPAC1) (AID 1645888). Note: % of control where 0% means no effect. The gist of the method: (§1)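 Rap1B-BODIPY-GDP 250 nM + GDP 50 uM; cpds 7-pt, final 9.74 nM–152 uM (activator mode) or from 7.32 nM upwards (inhibitor mode); RT; FI 480/540 nm at 5 and 30 min, then ± cAMP, reread.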

Assay [5] has the same target. Kind of assay: Counterscreen qHTS for agonist of cAMP-regulated guanine nucleotide exchange factor 3 (EPAC1) (AID 1645889). For activation: % of control where 0% means no effect. Note: nearly all actives have a fitted effect of over 40% in size. Note: potency is the fitted concentration of half-maximal effect. The gist of the method: as §1
A general note: A counterscreen serves to expose hits that act by an unwanted route or on another target.

Structures are written as SMILES. Results filed as inconclusive are left out. Unmarked numbers belong to inactive results. Calls of active or inactive are those of the source. Calls come from the whole dose curve; as a rule, active = well fitted curve in the direction sought with a large enough effect; inconclusive = small, poorly fitted or top-dose-only effect, or another doubt; inactive = no such curve, though single readings can be large; an effect the other way counts as inactive or inconclusive.

Sequence of Rap guanine nucleotide exchange factor 3 (Homo sapiens) (O95398 whole entry, looked up): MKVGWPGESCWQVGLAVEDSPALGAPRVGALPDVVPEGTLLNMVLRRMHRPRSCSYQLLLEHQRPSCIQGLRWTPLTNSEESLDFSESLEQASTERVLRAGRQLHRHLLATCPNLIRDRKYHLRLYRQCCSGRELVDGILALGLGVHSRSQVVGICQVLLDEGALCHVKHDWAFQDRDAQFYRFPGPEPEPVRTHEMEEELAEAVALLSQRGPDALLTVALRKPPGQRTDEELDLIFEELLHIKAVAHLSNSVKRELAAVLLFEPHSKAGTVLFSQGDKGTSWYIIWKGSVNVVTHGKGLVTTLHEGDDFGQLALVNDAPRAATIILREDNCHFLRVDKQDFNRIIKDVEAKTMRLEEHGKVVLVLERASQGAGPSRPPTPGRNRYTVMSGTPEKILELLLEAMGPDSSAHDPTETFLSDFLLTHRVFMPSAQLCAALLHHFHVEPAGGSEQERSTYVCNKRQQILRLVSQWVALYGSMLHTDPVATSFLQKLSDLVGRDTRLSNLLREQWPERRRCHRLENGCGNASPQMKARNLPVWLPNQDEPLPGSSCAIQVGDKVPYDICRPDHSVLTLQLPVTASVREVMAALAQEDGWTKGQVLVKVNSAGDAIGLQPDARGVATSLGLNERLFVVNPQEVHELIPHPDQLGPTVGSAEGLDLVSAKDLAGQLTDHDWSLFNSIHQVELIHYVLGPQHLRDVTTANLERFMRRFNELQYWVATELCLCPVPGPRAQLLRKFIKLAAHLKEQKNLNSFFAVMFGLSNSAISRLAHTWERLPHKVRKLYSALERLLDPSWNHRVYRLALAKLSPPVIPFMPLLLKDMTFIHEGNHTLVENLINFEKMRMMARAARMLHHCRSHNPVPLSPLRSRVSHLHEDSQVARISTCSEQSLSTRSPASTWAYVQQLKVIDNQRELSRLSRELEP
Sequence of Rap guanine nucleotide exchange factor 4 (Homo sapiens) (Q8WZA2 whole entry, looked up): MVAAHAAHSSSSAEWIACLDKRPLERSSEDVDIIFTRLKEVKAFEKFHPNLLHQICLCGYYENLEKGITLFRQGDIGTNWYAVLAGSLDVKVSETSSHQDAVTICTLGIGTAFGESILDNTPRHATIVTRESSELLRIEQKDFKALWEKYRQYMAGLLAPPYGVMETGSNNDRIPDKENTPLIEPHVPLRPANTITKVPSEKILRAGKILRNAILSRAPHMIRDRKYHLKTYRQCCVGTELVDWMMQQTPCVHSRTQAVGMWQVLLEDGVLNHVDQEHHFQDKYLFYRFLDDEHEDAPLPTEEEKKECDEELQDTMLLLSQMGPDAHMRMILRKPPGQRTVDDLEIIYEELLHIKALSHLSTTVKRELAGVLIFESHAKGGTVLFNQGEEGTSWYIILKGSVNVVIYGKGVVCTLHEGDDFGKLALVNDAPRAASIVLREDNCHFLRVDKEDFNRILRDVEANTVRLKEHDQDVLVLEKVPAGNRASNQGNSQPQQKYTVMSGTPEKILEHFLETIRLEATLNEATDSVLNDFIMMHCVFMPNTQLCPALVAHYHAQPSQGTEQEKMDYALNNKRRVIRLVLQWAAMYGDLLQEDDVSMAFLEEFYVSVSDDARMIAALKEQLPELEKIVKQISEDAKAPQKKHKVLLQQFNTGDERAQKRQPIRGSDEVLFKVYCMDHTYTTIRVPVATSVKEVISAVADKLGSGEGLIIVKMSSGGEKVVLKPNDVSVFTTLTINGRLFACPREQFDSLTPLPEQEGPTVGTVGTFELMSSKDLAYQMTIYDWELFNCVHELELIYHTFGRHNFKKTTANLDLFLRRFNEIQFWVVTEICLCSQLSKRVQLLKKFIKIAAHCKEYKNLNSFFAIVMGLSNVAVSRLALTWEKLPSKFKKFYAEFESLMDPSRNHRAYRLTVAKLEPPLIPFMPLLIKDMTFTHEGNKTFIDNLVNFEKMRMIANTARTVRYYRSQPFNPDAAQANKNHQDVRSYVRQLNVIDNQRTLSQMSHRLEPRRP

Consider `CC(C(=O)Nc1ccc(O)c(C(=O)O)c1)N1C(=O)/C(=C/c2cccs2)SC1=S` (stereo not given), for which the Potency in assay [1] was 37.9 µM (active). Also, the Potency result in assay [2], in assay [3], in assay [4] and in assay [5] was “inactive” throughout.
With `COc1ccccc1C(=O)C1CCCN(C(=O)c2ccc3c(c2)OCCO3)C1` (stereo not given), the Potency result in assay [1], in assay [2], in assay [3], in assay [4] and in assay [5] was “inactive” in each case.
Take `CCN(CC)CCN(C(=O)c1cc2ccccc2cc1OC)c1nc2ccc(F)cc2s1`: the Potency entry in assay [1], in assay [2], in assay [3], in assay [4] and in assay [5] was “inactive” throughout.
As to `CC(Oc1ccc(Cl)cc1Cl)c1ccn[nH]1` (stereo not given), the Potency entry in assay [1], in assay [2], in assay [3], in assay [4] and in assay [5] was “inactive” throughout.
Turning to `O=S(=O)(O)c1cc(O)c2cc(Nc3ccccc3)ccc2c1`, the Potency in assay [1] is 37.9 µM (active). The Potency result in assay [2], in assay [3], in assay [4] and in assay [5] was “inactive” throughout.
As to `O=C1c2ccccc2S(=O)(=O)c2cc(N3CCC(C(=O)N4CCCCC4)CC3)ccc21`, the Potency entry in assay [1] and in assay [4] was “inactive” throughout. Also, the figures for the Potency in assay [2], in assay [3] and in assay [5] were 89.1 µM (active), 100 µM (active) and 56.2 µM (active), respectively.
For `COc1ccccc1OCCOc1ccc(/C=C2\C(=N)N3N=C(S(C)(=O)=O)SC3=NC2=O)cc1`, in assay [1], the Potency was 67.5 µM (active). In addition, the Potency result in assay [2], in assay [3], in assay [4] and in assay [5] was “inactive” in each case.
In the case of `COc1cc(/C=C(\C#N)c2nc3ccccc3s2)cc([N+](=O)[O-])c1O`, the Potency in assay [1] is 16.9 µM (active). For the same molecule, the Potency entry in assay [2], in assay [3], in assay [4] and in assay [5] was “inactive” each time.
Take `CC1CCN(c2ccc3c(c2)S(=O)(=O)c2cccc(C(=O)NC4CCCCC4)c2C3=O)CC1`: the Potency entry in assay [1] and in assay [4] was “inactive” each time. Besides, the Potency in assay [2] was 89.1 µM (active); in assay [3] it was 100 µM (active); in assay [5], 50.1 µM (active).
Regarding `COc1cc(C(=O)c2ccccc2)c([N+](=O)[O-])cc1OC`, the Potency entry in assay [1], in assay [2], in assay [3], in assay [4] and in assay [5] was “inactive” each time.
Take `Cc1ccc(S(=O)(=O)NCc2ccccc2)cc1C(=O)N1CCCC(C(F)(F)F)C1` (stereo not given): the Potency entry in assay [1], in assay [2], in assay [3], in assay [4] and in assay [5] was “inactive” throughout.
On to `O=C(CS(=O)(=O)c1ccccc1)c1cc2cc(F)ccc2oc1=O`, for which the Potency in assay [1] is 75.7 µM (active). The Potency result in assay [2], in assay [3], in assay [4] and in assay [5] was “inactive” in each case.
As for `COCc1cc(C)nc(SCC(=O)c2ccc(O)c(O)c2)c1C#N`, the Potency in assay [1] is 37.9 µM (active). Besides, the Potency result in assay [2], in assay [3], in assay [4] and in assay [5] was “inactive” in each case.
Take `CS(=O)(=O)c1ccc2c(c1)SC1=NC(=O)/C(=C/c3ccco3)C(=N)N12`: the Potency in assay [1] was 12 µM (active). The Potency result in assay [2], in assay [3], in assay [4] and in assay [5] was “inactive” each time.
For the molecule `Cc1ccc(S(=O)(=O)Nc2ccc3ccccc3c2[N+](=O)[O-])cc1`, the Potency in assay [1] is 75.7 µM (active). Moreover, the Potency entry in assay [2], in assay [3], in assay [4] and in assay [5] was “inactive” each time.
`CC(C)c1ccc(OCC(=O)Nc2cccc(C(=O)Nc3ccccc3C(=O)O)c2)cc1`: the Potency in assay [1] was 75.7 µM (active). The Potency entry in assay [2], in assay [3], in assay [4] and in assay [5] was “inactive” throughout.
For `Cc1onc(-c2ccccc2)c1C(=O)N1CCc2ccccc21`, the Potency entry in assay [1] and in assay [2] was “inactive” in each case. The activation in assay [3] is 1.91% [at 17.1 µM, percent relative to cAMP agonist control]; in assay [5], 18.4% [at 30.8 µM]. The activity change, negative = inhibition in assay [4] is -17.7% [at 30.8 µM].
Turning to `CCOC(=O)CSc1nc2c(c(=O)n(C)c(=O)n2C)n1Cc1ccccc1F`, the Potency entry in assay [1], in assay [2], in assay [3], in assay [4] and in assay [5] was “inactive” each time.
For the molecule `O=c1ccc(-c2ccccc2)nn1Cc1ccc(Cl)cc1`, the Potency entry in assay [1], in assay [2], in assay [3], in assay [4] and in assay [5] was “inactive” each time.
In the case of `O=C(NN1C(=O)/C(=C/c2ccc(O)c([N+](=O)[O-])c2)SC1=S)c1ccccc1Cl`, in assay [1], the Potency is 84.9 µM (active). Besides, the Potency entry in assay [2], in assay [3], in assay [4] and in assay [5] was “inactive” each time.
For the molecule `Nc1nc(C(c2ccccc2)c2ccccc2)cs1`, the Potency result in assay [1], in assay [2], in assay [3], in assay [4] and in assay [5] was “inactive” throughout.
As for `COc1cc(/C=C2\SC(=S)N(NC(=O)c3ccc(O)cc3)C2=O)ccc1O`, in assay [1], the Potency is 75.7 µM (active). The Potency result in assay [2], in assay [3], in assay [4] and in assay [5] was “inactive” in each case.
For `CC(=O)OC1CSC2c3ccccc3C(=O)N2Cc2sccc21` (stereo not given), the Potency result in assay [1], in assay [2], in assay [3], in assay [4] and in assay [5] was “inactive” throughout.
For `Cc1cccc(NC(=O)Cn2c(O)c(N=NC(=O)c3ccccc3O)c3ccccc32)c1`, the Potency in assay [1] is 75.7 µM (active). For the same molecule, the Potency entry in assay [2], in assay [3], in assay [4] and in assay [5] was “inactive” each time.
Consider `CCOc1ccc(C(=O)Nc2c(C(=O)Nc3ccccc3F)oc3ccccc23)cc1OCC`, for which the Potency result in assay [1], in assay [2], in assay [3], in assay [4] and in assay [5] was “inactive” throughout.
For `Cc1ccc([C@H]2C(C(=O)O)=CC[C@@H](c3ccc(C(C)C)cc3)N2S(=O)(=O)c2ccc(C)cc2)cc1`, the Potency in assay [1] is 75.7 µM (active). Besides, the Potency result in assay [2], in assay [3], in assay [4] and in assay [5] was “inactive” each time.
As to `COc1cccc(-c2nc(CS(=O)(=O)CC(=O)N3CCN(C)CC3)c(C)o2)c1`, the Potency entry in assay [1], in assay [2], in assay [3], in assay [4] and in assay [5] was “inactive” throughout.
On to `O=C1CC(=O)Nc2cc(S(=O)(=O)Nc3ccc(Cl)c(C(F)(F)F)c3)ccc2N1`, for which the Potency entry in assay [1], in assay [2], in assay [3], in assay [4] and in assay [5] was “inactive” each time.
Take `c1ccc(C(c2ccccc2)c2ccn[nH]2)cc1`: the Potency entry in assay [1] and in assay [2] was “inactive” in each case. Besides, the activation is 1.43% [at 17.1 µM, percent relative to cAMP agonist control] in assay [3] and 11.3% [at 30.8 µM] in assay [5]. Further, the activity change, negative = inhibition in assay [4] is -9.38% [at 30.8 µM].
Consider `Clc1cccc(-c2ccc3nccn3c2)c1Cl`, for which the Potency entry in assay [1], in assay [2], in assay [3], in assay [4] and in assay [5] was “inactive” in each case.
For the molecule `COCCn1c(SCc2ccccc2F)nc2ccccc2c1=O`, the Potency entry in assay [1] and in assay [2] was “inactive” throughout. In addition, the activation in assay [3] was 4.59% [at 17.1 µM, percent relative to cAMP agonist control]; in assay [5] it was 12.3% [at 30.8 µM]. The activity change, negative = inhibition in assay [4] is -6.24% [at 30.8 µM].
With `CN(CCC#N)C(=O)COC(=O)c1c2c(nc3ccccc13)/C(=C\c1ccco1)CC2`, the Potency in assay [1] was 9.53 µM (active). Also, the Potency entry in assay [2], in assay [3], in assay [4] and in assay [5] was “inactive” throughout.
Consider `Cc1ccc(-c2noc(CSc3nnnn3C3CCCCC3)n2)cc1`, for which the Potency entry in assay [1], in assay [2], in assay [3], in assay [4] and in assay [5] was “inactive” in each case.
As to `COc1ccc(OC)c(NC(=O)C2(C)CCN2Cc2ccsc2)c1` (stereo not given), the Potency entry in assay [1], in assay [2], in assay [3], in assay [4] and in assay [5] was “inactive” in each case.
Take `O=C(O)c1ccccc1NS(=O)(=O)c1ccc(N/N=C/c2cccc(O)c2O)c([N+](=O)[O-])c1`: the Potency in assay [1] was 9.53 µM (active). Moreover, the Potency entry in assay [2], in assay [3], in assay [4] and in assay [5] was “inactive” throughout.
Turning to `O=C(CN1C(=O)NC2(CCCC2)C1=O)Nc1nc2c(F)cc(F)cc2s1`, the Potency entry in assay [1], in assay [2], in assay [3], in assay [4] and in assay [5] was “inactive” throughout.
As to `CCN(CC(=O)Nc1ccc(NC(C)=O)cc1)C(=O)C1(c2ccc(Cl)cc2)CCC1`, the Potency entry in assay [1], in assay [2], in assay [3], in assay [4] and in assay [5] was “inactive” each time.
As to `CC(=O)NC(c1ccccc1)c1nc(-c2cccs2)cs1` (stereo not given), the Potency result in assay [1], in assay [2], in assay [3], in assay [4] and in assay [5] was “inactive” in each case.
As to `Cc1nnc(SCCn2c(N3CCC(Cc4ccccc4)CC3)nc3c2c(=O)[nH]c(=O)n3C)s1`, the Potency entry in assay [1], in assay [2], in assay [3], in assay [4] and in assay [5] was “inactive” throughout.

The record behind these values is PubChem BioAssay (NCATS).
